The list shows a part of the results. The true hit rate is not given.
Target: furin, P09958
Assay: furin cleavage Z-score vs untreated control; higher = more cleavage, active = 3.5 or more, inactive = 1 or less, 8 variable residues between constant flanks
In short: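 To give the cleavage Z-score, log read counts were set against furin-free reactions, lowess-adjusted and scaled by median absolute deviation. These counts came from PCR adapter-tagged, sequenced DNA released when purified furin cut 8-mer peptides fused to a cDNA oligonucleotide and held on magnetic beads by their N-terminus. Digests were 0.01 ml, 1:10 enzyme:substrate, in 50 mM HEPES pH 7.5 with CaCl2 and NaCl, for 7.5, 15 or 30 min.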

Chain of furin, P09958 (P09958 whole entry): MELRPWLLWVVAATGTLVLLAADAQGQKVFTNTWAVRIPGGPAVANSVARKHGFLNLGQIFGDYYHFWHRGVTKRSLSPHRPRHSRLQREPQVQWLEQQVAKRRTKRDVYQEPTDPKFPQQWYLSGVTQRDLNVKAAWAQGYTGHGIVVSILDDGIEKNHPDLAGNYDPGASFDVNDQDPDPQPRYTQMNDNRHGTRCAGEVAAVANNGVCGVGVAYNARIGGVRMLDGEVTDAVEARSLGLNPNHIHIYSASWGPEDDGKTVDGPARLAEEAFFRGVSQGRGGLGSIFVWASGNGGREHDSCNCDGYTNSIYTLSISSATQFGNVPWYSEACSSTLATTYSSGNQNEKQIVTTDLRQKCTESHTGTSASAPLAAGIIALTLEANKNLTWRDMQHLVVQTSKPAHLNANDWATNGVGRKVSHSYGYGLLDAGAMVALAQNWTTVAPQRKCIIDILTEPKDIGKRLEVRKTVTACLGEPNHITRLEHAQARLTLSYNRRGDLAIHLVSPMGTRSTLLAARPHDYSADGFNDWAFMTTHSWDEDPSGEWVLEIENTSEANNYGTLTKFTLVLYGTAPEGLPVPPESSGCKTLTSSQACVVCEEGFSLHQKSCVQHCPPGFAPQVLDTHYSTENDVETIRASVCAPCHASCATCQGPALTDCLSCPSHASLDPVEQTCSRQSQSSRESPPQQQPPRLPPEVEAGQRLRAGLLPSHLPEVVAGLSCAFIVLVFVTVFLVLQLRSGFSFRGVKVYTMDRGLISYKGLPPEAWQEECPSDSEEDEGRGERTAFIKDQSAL

| Sequence | furin cleavage Z-score (7.5 min) | furin cleavage Z-score (15 min) | furin cleavage Z-score (30 min) |
| --- | --- | --- | --- |
| CAYFSMVGNWAGNASASA [HC341] | -0.31 (inactive) | -0.533 (inactive) | -2.31 (inactive) |
| CACKPLLREEAGNASASA [HC1229] | -2.56 (inactive) | 0.033 (inactive) | 0.531 (inactive) |
| CAPRRHWTTQAGNASASA [HC308] | 0.172 (inactive) | -0.306 (inactive) | 0.325 (inactive) |
| CAVLSDFKTWAGNASASA [HC1154] | -0.128 (inactive) | -0.333 (inactive) | -0.963 (inactive) |
| CAPRRRQQREAGNASASA [FS-1551] | 6.3 (active) | 4.83 (active) | 5.13 (active) |
| CAVLSRQKREAGNASASA [FS-206] | 11.7 (active) | 9.59 (active) | 8.73 (active) |
| CATTPCAGSWAGNASASA [HC61] | -1.21 (inactive) | 0.988 (inactive) | 1.04 |
| CASFDPLVAEAGNASASA [HC1288] | -1.29 (inactive) | -0.652 (inactive) | 0.659 (inactive) |
| CAEARRTMRSAGNASASA [FS-228] | 6.84 (active) | 6.18 (active) | 7.34 (active) |
| CAWLERTMRSAGNASASA [FS-108] | 4.21 (active) | 5.66 (active) | 4.38 (active) |
| CACAVRHMRSAGNASASA [FS-1513] | 0.659 (inactive) | 0.712 (inactive) | 1.2 |
| CALEVVTSTWAGNASASA [HC987] | 0.41 (inactive) | 0.551 (inactive) | 1.7 |
| CAEVVTSTWAAGNASASA [HC2243] | -0.622 (inactive) | 0.588 (inactive) | -0.814 (inactive) |
| CAVVCCSMIYAGNASASA [HC2064] | -0.191 (inactive) | -0.994 (inactive) | 0.202 (inactive) |
| CAGSPPSVASAGNASASA [HC1257] | -0.959 (inactive) | -1.08 (inactive) | 0.309 (inactive) |
| CAGSPRSKRAAGNASASA [FS-788] | 11.2 (active) | 9.92 (active) | 8.49 (active) |
| CACVRRSPCAAGNASASA [FS-2118] | -0.381 (inactive) | -1.71 (inactive) | -0.39 (inactive) |
| CAGSSRRFRAAGNASASA [FS-1003] | -0.163 (inactive) | 1.3 | 2.13 |
| CARWRRTKGAAGNASASA [FS-1873] | -0.133 (inactive) | -1.53 (inactive) | -0.0248 (inactive) |
| CARWRRSKRAAGNASASA [FS-959] | 11.1 (active) | 11.6 (active) | 8.46 (active) |
| CACFRRSKRAAGNASASA [FS-1514] | 9.65 (active) | 9.01 (active) | 6.16 (active) |
| CACFRKHPDAAGNASASA [HC453] | -1.37 (inactive) | -1.46 (inactive) | -0.48 (inactive) |
| CAGVLTTSCGAGNASASA [HC1512] | -0.572 (inactive) | 0.491 (inactive) | -0.869 (inactive) |
| CAATQLRRHIAGNASASA [HC288] | -0.217 (inactive) | 0.529 (inactive) | 1.16 |

| Sequence | furin cleavage Z-score (7.5 min) | furin cleavage Z-score (15 min) | furin cleavage Z-score (30 min) |
| --- | --- | --- | --- |
| CAYASRGIRPAGNASASA [FS-1618] | -0.625 (inactive) | -0.502 (inactive) | -1.11 (inactive) |
| CASHQKKKRAAGNASASA [FS-1486] | 4.35 (active) | 2.8 | 4.35 (active) |
| CAAQQRKKRAAGNASASA [FS-1306] | 6.17 (active) | 6.15 (active) | 6.14 (active) |
| CAAGARLVVLAGNASASA [HC830] | 1.19 | 0.934 (inactive) | 0.0298 (inactive) |
| CAGGQRKKRAAGNASASA [FS-1125] | 8.55 (active) | 7.61 (active) | 6.45 (active) |
| CAGGQIVGGVAGNASASA [HC174] | -1.23 (inactive) | -1.41 (inactive) | -1.78 (inactive) |
| CAAGAGAGAGAGNASASA [NE3] | -0.934 (inactive) | -0.656 (inactive) | -0.752 (inactive) |
| CAAGARKKRAAGNASASA [FS-970] | 6.63 (active) | 6.95 (active) | 6.49 (active) |
| CALREVPCHRAGNASASA [HC2425] | -0.109 (inactive) | -0.538 (inactive) | -0.256 (inactive) |
| CAEVPCHEPSAGNASASA [HC2372] | -0.836 (inactive) | 1.11 | -0.669 (inactive) |
| CAGAPPCVIGAGNASASA [HC443] | 1.73 | -1.15 (inactive) | -0.113 (inactive) |
| CALAGTHGLVAGNASASA [HC540] | 0.465 (inactive) | 1.56 | 0.729 (inactive) |
| CATDRSGAPTAGNASASA [HC420] | -0.957 (inactive) | -0.534 (inactive) | 0.262 (inactive) |
| CANVSVAHDGAGNASASA [HC1555] | 0.322 (inactive) | -0.558 (inactive) | 0.0108 (inactive) |
| CAALENLVILAGNASASA [HC534] | -0.644 (inactive) | -1.06 (inactive) | -0.181 (inactive) |
| CARAKKIFGWAGNASASA [FS-1680] | 1.69 | 0.732 (inactive) | 0.406 (inactive) |
| CARIKRAGGFAGNASASA [FS-2261] | 6.34 (active) | 8.63 (active) | 7.18 (active) |
| CAREKRGNGWAGNASASA [FS-2254] | -0.781 (inactive) | 0.97 (inactive) | 2.15 |
| CARIKRAEGWAGNASASA [FS-2149] | 6.5 (active) | 7.28 (active) | 7.15 (active) |
| CARGARVVFKAGNASASA [FS-2930] | -2.06 (inactive) | -1.04 (inactive) | -0.554 (inactive) |
| CARSLRSEFKAGNASASA [FS-3209] | -0.188 (inactive) | -0.988 (inactive) | 0.991 (inactive) |
| CARIKRMVFKAGNASASA [FS-1722] | 5.13 (active) | 5.7 (active) | 8.11 (active) |
| CARIKKSKMIAGNASASA [FS-2260] | -0.171 (inactive) | 1.16 | -0.504 (inactive) |
| CARFWRSTGFAGNASASA [FS-2669] | 0.601 (inactive) | 1.09 | 0.345 (inactive) |

Source: the supplement of paper PMC3545927
